Consider eleven compounds from PubChem BioAssay (EPA / NIEHS).

Active and inactive are the calls of the source. Rule for the calls: active = hit-call score of the fitted dose curve at least 0.9, where 1 is the maximum; inactive = score below 0.9.

Sequence of Cytochrome P450 2C19 (Homo sapiens) (P33261 whole entry, looked up): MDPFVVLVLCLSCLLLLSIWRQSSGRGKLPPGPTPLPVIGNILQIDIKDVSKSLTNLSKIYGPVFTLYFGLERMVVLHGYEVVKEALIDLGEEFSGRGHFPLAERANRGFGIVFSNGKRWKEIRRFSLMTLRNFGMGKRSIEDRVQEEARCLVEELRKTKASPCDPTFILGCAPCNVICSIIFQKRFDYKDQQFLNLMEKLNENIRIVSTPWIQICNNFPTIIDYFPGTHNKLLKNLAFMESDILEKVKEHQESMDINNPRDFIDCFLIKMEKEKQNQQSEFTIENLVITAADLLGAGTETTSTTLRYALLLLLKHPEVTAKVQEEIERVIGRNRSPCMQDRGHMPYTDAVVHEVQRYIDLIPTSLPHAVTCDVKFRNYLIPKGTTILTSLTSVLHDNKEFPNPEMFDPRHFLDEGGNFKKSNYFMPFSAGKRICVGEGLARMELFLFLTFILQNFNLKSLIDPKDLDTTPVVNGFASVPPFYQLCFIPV

Read-out in this experiment: Cytochrome P450 2C19 (Homo sapiens) (UniProt P33261)
Nature of the experiment: LTEA_HepaRG_CYP2C19: Life Technologies and Expression Analysis (LTEA) Assay for CYP2C19 using HepaRG (AID 2283482). The note with it: mRNA level, 48 h; actives raise or lower the signal. The protocol: LTEA_HepaRG is a cell based, multiplexed-readout assay that uses HepaRG, a human liver cell line, with measurements taken at 48 hours after chemical dosing on a 96-well plate.LTEA_HepaRG_CYP2C19 is one of 102 assay component(s) measured in the LTEA HepaRG cell culture assay. It is a marker of NR mediated metabolism.Data from the assay component LTEA_HepaRG_CYP2C19 was analyzed into 1 endpoint. This assay endpoint, LTEA_HepaRG_CYP2C19, was analyzed with bidirectional fitting relative to DMSO as the negative control and baseline of activity. Using a type of inducible reporter, measures of mRNA induction for gain or loss-of-signal activity can be used to understand regulation of transcription factor activity. To generalize the intended target to other relatable targets, this assay endpoint is annotated to the cyp intended target family, where the subfamily is xenobiotic metabolism.
A total of 1060 chemcials from the ToxCast library were tested in eight-point concentration-response experiments. Cell culture and cytotoxicity assays were conducted at Thermo Fisher Scientific's Custom Services facility (Madison, WI). A single lot of human HepaRG cells (Thermo Fisher Scientific, Frederick, MD) was used for the cell culture experiments. 96-well format collagen type I coated plates of human HepaRG cells were prepared using established methods. Briefly, cryopreserved HepaRG cells were thawed, plated at a density of approximately 100,000 cells/well in HepaRG Thaw, Plate, and General Purpose media (HPRG770, Thermo Fisher Scientific), and incubated for 48 hours. 0.5% DMSO was selected as vehicle control to balance the requisite need of DMSO in HepaRG cultures to maintain differentiation (for example, baseline metabolism, proportions of hepatocytes vs. cholangiocytes), while enabling further hepatic receptor pathway activation (for example, PXR and CAR) in response to chemical exposure. 48 hours after plating, the culture medium was replaced with HepaRG Serum-Free Incudtion Media. Cells were exposed to each test chemical in duplicate and maintained in CO2 incubators for another 48 hours. Chemical plates were thawed to room temperature and 200x concentrations of treatment groups were prepared. 8-point conentration-reponse curves were made with the highest exposure at 100 uM, followed by half-log dilutions, all in 0.5% DMSO. Each test plate contained variouse controls, induction positive controls (1mM phenobarbital), cytotoxicity positive controls ([…] aflatoxin B1), vehicle controls (0.5% DMSO), and total lysis controls (0.5% DMSO). Cell morphology images were taken using an Essen IncuCyte FLR automated microscope, with six 96-well plates imaged in about 24 minutes. Images were captured and exported and JPEG files. Spent culture media was transfered to black-well plates for the LDH assay, and remaining media was sorted at -80 C for later use. Cells were treated with RLT buffer and frozen until shipped for gene expression analysis. Total RNA was isolated from the cell suspension in 75 uL of Buffer RLT (Qiagen, Germantown, MD 20874) by Quintiles/Expression Analysis (Durham, NC) using a custom isolation procedure. Total RNA from each plate well was transferred to a preamplification plate. Fluidigm's 96.96 Dynamic ArrayTM (Fluidigm, Amsterdam, the Netherlands) technology was used for gene expression analyses by quantitative reverse transcription polymerase chain reaction (qRT-PCR, performed by Quintiles/Expression Analysis, Durham, NC)89. Standard TaqManTM Assays (Applied Biosystems/ThermoFisher Scientific, Foster City, CA) were used to assess the expression of 93 genes selected based on their selectivity and sensitivity to important hepatic receptors known to be modulated by environmental chemicals; importance in human hepatocyte functionality; and hepatotoxicity. […]
`CC(=O)Nc1ccc(O)cc1`: the compound was classed as inactive.

On to `OCC(CO)(CBr)CBr`, for which the compound was classed as inactive.

`O=C1NS(=O)(=O)c2ccccc21`: the call was inactive.

What is called AC50 is the midpoint of the concentration-response curve, whichever way the signal moves. Turning to `CCCCCCCCCCCCOS(=O)(=O)O`, the AC50 was 82.1 µM (active).

Turning to `CCCCC(CC)C(=O)O` (stereo unspecified), the call was inactive.

Turning to `CN(Cc1cnc2nc(N)nc(N)c2n1)c1ccc(C(=O)N[C@@H](CCC(=O)O)C(=O)O)cc1`, the result was inactive.

As for `Cc1[nH]nc2c1N=C(c1ccccc1Cl)c1cc([N+](=O)[O-])ccc1N2`, the half-maximal activity concentration (AC50) is 4.24 µM (active).

As for `CCC(C)c1ccccc1O` (stereo unspecified), the outcome was inactive.

Regarding `N=C(N)c1ccc(OCCCCCOc2ccc(C(=N)N)cc2)cc1`, the half-maximal activity concentration (AC50) was 6.53 µM (active).

As for `CCCCCCCCCCCCCCC`, the AC50 is 17.3 µM (active).

Regarding `CCCCC=O`, the call was inactive.
